# Compound activity deposited in PubChem BioAssay by National Center for Advancing Translational Sciences (NCATS).
# Rows were chosen to be rich in hits. Some 3.8% of all compounds tested hit in one or more screens of this group.
# A549 tox – kills or reduces viability of A549 cells in Nrf2 counter-screen; Potency, µM (doses to about 46 µM), for inactives: top-dose activity change, negative = cytotoxicity, most hits filed as inhibitors; hit rate 0.16% among 390,000; A549 ARE-Fluc cells, CellTiter-Fluor viability, 18-24 h; further: on the % scale 0 is the no-effect control and ±100 the full control effect
#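 A549 ARE_Fluc cells in 5% FBS OPTI-MEM were exposed to compounds in concentration-response for 18-24 h at 37 deg C. Viability was read by CellTiter-Fluor fluorescence (Ex 405/Em 525) after 30 min, before the luciferase read.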
# ATXN2 expr inh – ATXN2 expression inhibition | HEK-293 ATXN2-luciferase reporter, luminescence, 24 h | Potency, µM (highest dose often 57 µM), for the others: top-dose activity change, negative = inhibition, actives largely listed as inhibitors | hit rate 0.72% among 360,000 | AID 1745845; further: on the % scale 0 is the no-effect control and ±100 the full control effect; nearly all actives have a fitted effect of over 55% in size
#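 qHTS (up to 57 uM final) was run with 24 h compound exposure of reporter cells at 37 °C. Each well was multiplexed: SteadyGlo luminescence measured ATXN2-luciferase expression after a fluorogenic Gly-Phe-AFC viability readout (25 uM final).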
# HepG2 viability – HepG2 cytotoxicity, counter-screen for TGF-b inhibitors | Potency, µM (top dose mostly 46.1 µM), for the others: top-dose activity change, negative = cytotoxicity, actives largely listed as cytotoxic | hit rate 0.76% among 410,000 | HepG2 CAGA-GFP viability, ATP luminescence, 18 h | AID 588856
#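 HepG2 CAGA-GFP cells (1000/well, DMEM with 1% FBS) received compound, then TGF-beta at 500 pg/mL final, and were incubated 18 hours at 37 degrees C. Viability was read by CellTiter-Glo luminescence. Media-only wells were set as complete cell-killing and DMSO as no toxicity.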
# TGFb SMAD3 inh – inhibitors of TGF-b signaling; hit rate 1.2% among 410,000; Potency, µM (highest dose often 46.1 µM), inactives show at the highest dose activity, negative = inhibition, hits mostly inhibitors; HepG2 CAGA-GFP TGF-b/SMAD3 reporter, GFP fluorescence, 18 h; TGF-beta stimulated, 500 pg/mL final; AID 588855; further: on the % scale 0 is the no-effect control and ±100 the full control effect; nearly all actives have a fitted effect of over 65% in size
#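 Read-out: total well GFP (ex488/em500-530) summed from mean per-cell fluorescence. Cells: HEPG2 CAGA-GFP, 1% FBS DMEM, 18 h at 37 degrees C with 500 pg/mL final TGF-beta. Unstimulated wells served as the full-inhibition control; stimulated DMSO wells = 0%.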
# Nrf2 inh – inhibitors of Nrf2 signaling; A549 ARE-Fluc reporter, luciferase luminescence, 18-24 h; Potency, µM (highest dose often 46 µM), without a hit: at the top dose activity change, negative = inhibition, usual class: inhibitors; hit rate 2.1% among 360,000; further: on the % scale 0 is the no-effect control and ±100 the full control effect; nearly all actives have a fitted effect of over 60% in size
#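 A549 ARE_Fluc cells (5000/well, 5% FBS OPTI-MEM) pre-incubated 2 h, then treated with compounds 18-24 h at 37C/5% CO2 in concentration-response. CellTiter-Fluor viability read first; BugLite luciferase luminescence after 15 min at room temperature gives Nrf2 activity.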
# ATXN viability – cell viability loss in ATXN counter-screen; S2 cells (HEK-293 line with an ATXN2-luciferase reporter) viability, CellTiter-Fluor protease fluorescence, 24 h; Potency, µM (titrated, usually from 56.7 µM), actives largely listed as cytotoxic; hit rate 0.49% among 400,000; further: nearly all actives have a fitted effect of over 40% in size
# Numbers without * were called inactive; i = inactive; ? = inconclusive; . = no result shown; [ ] = another dose, or the depositor's remark. The call rests on the fitted dose curve; in most records, active means well fitted curve in the direction sought with a large enough effect; inconclusive means small, poorly fitted or top-dose-only effect, or another doubt; inactive means no such curve, though single readings can be large; an effect the other way counts as inactive or inconclusive. Potency means the concentration at half of the fitted maximal effect.
SMILES,A549 tox,ATXN2 expr inh,HepG2 viability,TGFb SMAD3 inh,Nrf2 inh,ATXN viability
Nc1[nH]ncc1-c1ccccc1,0%,-7%,-1%,-22%,6%,i
CCN1C(=O)/C(=C2/C=Cc3ccccc3N2CC)SC1=S,?,.,-23%,-20%,6%,?
COc1cccc(CNC(=O)C2CCC(=O)N(C3CC3)C2)c1OC (stereo unspecified),6%,14%,14%,3%,24%,i
COC(=O)c1c(C)oc2ccc(N(C(=O)c3ccncc3)S(=O)(=O)c3ccccc3)cc12,?,-26%,-1%,-17%,.,?
Cc1ccc(C(=O)Nc2ccc(CC(=O)O)cc2)o1,-19%,-19%,-1%,10%,?,i
C=CCN(CC=C)S(=O)(=O)c1ccc(NC(=S)NC(=O)C2CC2)cc1,7%,-21%,-21%,18µM*,-20%,i
O=C(CN1C(=O)COc2ccc(S(=O)(=O)NC3CCCC3)cc21)Nc1ccc(Cl)cc1F,2%,-2%,16µM*,?,-4%,i
CCn1cc(CN2CCC(n3nccc3NC(=O)CCOc3ccccc3)CC2)c(C)n1,1%,-22%,9%,-1%,-11%,i
C#CCOCCOCCOCCNc1nc(N2CCN(C(=O)C(Cc3cc4ccccc4[nH]3)n3cc(C(N)Cc4ccc(O)cc4)nn3)CC2)nc(N2CCN(C(=O)C(Cc3cc4ccccc4[nH]3)n3cc(C(N)Cc4ccc(O)cc4)nn3)CC2)n1 (stereo unspecified),?,?,1%,-16%,-1%,32µM*
O=C(NCc1ccccc1Cl)C1CCCN1S(=O)(=O)c1ccccc1F (stereo unspecified),10%,-9%,-31%,-3%,-9%,i
OCC[C@@H]1C[C@@H](O)[C@H](O)[C@@]2(CCCc3ccccc3O2)O1,-5%,2%,8%,1%,-8%,i
Cc1ccc(S(=O)(=O)N2CCN(C(=O)N(C)C)CC2)cc1,8%,-4%,-23%,-1%,9%,i
C=Cc1ncc(OC)c2c1[nH]c1ccccc12,3%,?,13µM*,20µM*,?,.
CCCCNc1c(-c2ccc(OC)c(Sc3ccc(OC)cc3)c2)nc2ccccn12,?,?,-64%,?,18µM*,?
CCCc1cc(F)c(S(=O)(=O)N2CCN(S(=O)(=O)c3ccc4c(c3)OCCO4)CC2)cc1F,1%,.,.,.,13%,.
COc1cc(NC(=O)CCc2c(C)nc3c4c(C)cc(C)nc4nn3c2C)cc(OC)c1,1%,0%,-4%,4%,-7%,i
CN(C)c1ccc(-c2ccnc3c2CC(C)(C(=O)NCc2ccc(F)c(F)c2)O3)cc1 (stereo unspecified),.,?,-24%,-15%,.,?
CCCCCn1c(CN(C)Cc2ccccc2)nc2c1c(=O)n(C)c(=O)n2C,-20%,-21%,-31%,-9%,18µM*,i
Cc1noc2ncnc(N3CCCC(C(=O)NCCC(C)C)C3)c12 (stereo unspecified),0%,-8%,-18%,?,23µM*,i
OC1(c2cccc(C(F)(F)F)c2)CCN(c2ncnc3c2[nH]c2ccc(F)cc23)CC1,21µM*,6%,20µM*,?,12µM*,i
COc1ccc(CN(C)C(=O)c2ccc(OCC(=O)Nc3cccc(C(F)(F)F)c3)c(OC)c2)c(OC)c1,-21%,-30%,-3%,?,16µM*,i
COc1cc(/C=C2/SC(=S)N(Cc3ccccc3)C2=O)cc(Cl)c1O,?,.,10%,19%,?,i
COc1ccc(-c2csc(NC(=O)CSCc3c(C)noc3C)n2)c(OC)c1,-15%,-3%,-23%,1%,16µM*,i
COc1ccc(C(CCNCc2ccccc2)c2ccc(F)cc2)cc1 (stereo unspecified),12%,-31%,-60%,18µM*,11%,i
C=CC[C@H](CC(=O)N(CCO)Cc1ccccc1)C(=O)N[C@H](COC(=O)[C@H](CC=C)CC(=O)OC(C)(C)C)Cc1ccccc1,?,-2%,1%,?,?,22µM*
SMILES,A549 tox,ATXN2 expr inh,HepG2 viability,TGFb SMAD3 inh,Nrf2 inh,ATXN viability
CN(c1cccc(NC(=O)c2ccc(N(C)S(=O)(=O)c3ccccc3)cc2)c1)S(C)(=O)=O,-15%,.,-4%,-25%,15µM*,?
O=S1(=O)N[C@H](Cc2ccccc2)COc2cc(N3CC[C@H](O)C3)ccc21,.,14%,.,.,.,i
COc1cc2c(cc1-c1c(C)noc1C)ncc1[nH]c(=O)n([C@H](C)c3ccccn3)c12,.,194%,.,.,.,.
COc1ccc(N2CCN(CCCNC(=O)c3ccc4nc(Cc5ccccc5)oc4c3)CC2)cc1,-22%,16µM*,-60%,-16%,.,10µM*
C#CCOCCOCCOCCNc1nc(N2CCOCC2)nc(N2CCN(C(=O)CCCCCCCCCCNC(=O)[C@H]([C@@H](C)CC)n3cc(CCCCN=C(N)N)nn3)CC2)n1,-11%,-1%,-18%,-19%,7%,i
COC(=O)c1c(-c2ccc(C)cc2)csc1NC(=O)Cc1ccc(OC)c(OC)c1,-2%,-26%,3%,?,18µM*,i
CCC1=C(c2ccc(C)cc2)S(=O)(=O)N=C1N1CCC(C(=O)Nc2ccccc2C(=O)OC)CC1,-1%,-11%,-18%,?,?,i
CCN(CC)S(=O)(=O)c1ccc(Cl)c(NC(=S)NC(=O)C2CCCC2)c1,-19%,?,-35%,?,8.2µM*,i
CC(=O)CC(=O)Nc1ccc(Nc2ccccc2)cc1,1%,15%,8%,-2%,7%,i
Cc1cc(NC(=O)CS(=O)(=O)c2cn(Cc3ccccc3Cl)c3ccccc23)no1,-17%[1.84 µM],-20%,-26%,?,26µM*,i
CCOC(=O)[C@]12CCCC=C1N(Cc1cccc3ccccc13)C(=O)[C@H](CC(=O)N1CCCCC1)C2,.,-20%,.,.,.,?
COc1ccccc1CNC(=O)c1cc2ccc3ccc(C)[nH]c3c2n1,1%,?,-30%,?,?,i
CN1CCN(c2nc(Nc3ccc(F)cc3)nc(Nc3ccc(F)cc3)n2)CC1,10%,25µM*,13µM*,?,-11%,?
OC[C@]1(O)OC[C@@H](O)[C@H](O)[C@@H]1O,.,1%,.,.,.,i
COc1cc(CN2C(=O)C(NC(=O)c3ccco3)(C(F)(F)F)C3=C2CC(C)(C)CC3=O)cc(OC)c1 (stereo unspecified),-3%,14%,2%,14%,-11%,i
COCc1cc(C)nc(OCC(=O)N/N=C/c2ccc(-c3cc([N+](=O)[O-])ccc3Cl)o2)c1C#N,-7%,-16%,3%,4%,-4%,i
COc1ccc(CNc2ncnc3cc(Cl)ccc23)cc1OC,-4%,-35%,-26%,?,16µM*,i
CCc1nnc(N/N=C/c2ccc(N3CCC(C)CC3)c([N+](=O)[O-])c2)n1N,-9%,-22%,11µM*,10µM*,-4%,i
